How the values were obtained:
Test in all cases: DAPPL (digital affinity profiling via proximity ligation, sequencing); 10 mM Tris-HCl pH 7.5, 50 mM NaCl, 1 mM DTT, 4% glycerol, room temperature, 30 min; GST-TFs on glutathione beads, 16-mer random dsDNA library, 0.1% formaldehyde crosslink after washing; high values mean tight binding
FLI1 = molecular target: T1, FLI1 (Homo sapiens, UniProt Q01543 1-452); settings: protein: recombinant; tags: N-terminal GST; dsDNA, one strand shown
T1 sequence: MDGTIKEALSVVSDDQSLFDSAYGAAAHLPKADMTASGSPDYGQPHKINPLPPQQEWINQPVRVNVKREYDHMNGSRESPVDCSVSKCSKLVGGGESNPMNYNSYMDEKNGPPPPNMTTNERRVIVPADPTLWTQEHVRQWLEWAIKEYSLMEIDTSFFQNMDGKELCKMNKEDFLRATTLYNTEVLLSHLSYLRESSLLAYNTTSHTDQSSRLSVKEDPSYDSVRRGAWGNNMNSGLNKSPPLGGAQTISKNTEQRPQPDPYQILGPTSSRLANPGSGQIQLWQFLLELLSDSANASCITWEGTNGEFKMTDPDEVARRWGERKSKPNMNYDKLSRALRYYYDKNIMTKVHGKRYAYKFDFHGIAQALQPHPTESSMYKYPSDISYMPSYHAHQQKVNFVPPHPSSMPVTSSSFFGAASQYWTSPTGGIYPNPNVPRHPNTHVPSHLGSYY
Method in brief: (§1)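 GST fusions of human transcription factors were expressed in yeast and captured with glutathione beads. Once given DNA barcodes and pooled alongside a tag-only sample, they were incubated for 30 min at room temperature with 200 nmole of a random double-stranded 16-mer DNA library in Tris/NaCl/DTT/glycerol buffer, then washed, crosslinked (0.1% formaldehyde), proximity-ligated, PCR-amplified and sequenced on an Illumina NextSeq500. The binding signal of each hexamer is its read frequency for a factor divided by its frequency for the tag-only sample.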

ELK1 = molecular target: T2, ELK1 (Homo sapiens, UniProt P19419 1-428); settings: protein: recombinant; tags: N-terminal GST; dsDNA, one strand shown
T2 sequence: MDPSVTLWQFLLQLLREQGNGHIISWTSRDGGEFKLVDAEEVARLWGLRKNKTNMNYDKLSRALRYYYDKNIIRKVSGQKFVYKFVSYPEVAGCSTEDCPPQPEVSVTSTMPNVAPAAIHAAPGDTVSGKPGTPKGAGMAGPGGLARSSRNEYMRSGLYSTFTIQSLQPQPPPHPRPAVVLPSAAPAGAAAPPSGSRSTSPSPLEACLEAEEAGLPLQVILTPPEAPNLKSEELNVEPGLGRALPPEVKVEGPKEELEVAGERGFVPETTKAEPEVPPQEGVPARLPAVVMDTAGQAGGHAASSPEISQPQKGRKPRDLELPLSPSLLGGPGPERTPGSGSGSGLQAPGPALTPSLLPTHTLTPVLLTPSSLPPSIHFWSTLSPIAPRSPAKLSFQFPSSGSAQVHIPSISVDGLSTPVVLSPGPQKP
Method in brief: as §1

GABPA = molecular target: T3, GABPA (Homo sapiens, UniProt Q06546 1-454); settings: protein: recombinant; tags: N-terminal GST; dsDNA, one strand shown
T3 sequence: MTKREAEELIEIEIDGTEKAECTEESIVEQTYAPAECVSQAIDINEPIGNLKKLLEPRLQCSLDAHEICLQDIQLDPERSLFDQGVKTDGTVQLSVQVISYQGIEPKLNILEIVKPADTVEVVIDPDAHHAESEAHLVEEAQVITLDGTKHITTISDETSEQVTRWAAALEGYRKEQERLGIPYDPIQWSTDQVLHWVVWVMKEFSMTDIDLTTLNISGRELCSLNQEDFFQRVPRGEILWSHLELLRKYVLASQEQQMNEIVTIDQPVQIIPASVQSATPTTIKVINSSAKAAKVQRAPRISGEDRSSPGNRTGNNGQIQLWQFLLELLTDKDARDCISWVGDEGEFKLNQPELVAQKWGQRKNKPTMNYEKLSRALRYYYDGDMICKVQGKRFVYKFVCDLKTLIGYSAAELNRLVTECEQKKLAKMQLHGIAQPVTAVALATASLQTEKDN
Method in brief: as §1

ERG = molecular target: T4, ERG (Homo sapiens, UniProt P11308 1-479); settings: protein: recombinant; tags: N-terminal GST; dsDNA, one strand shown
T4 sequence: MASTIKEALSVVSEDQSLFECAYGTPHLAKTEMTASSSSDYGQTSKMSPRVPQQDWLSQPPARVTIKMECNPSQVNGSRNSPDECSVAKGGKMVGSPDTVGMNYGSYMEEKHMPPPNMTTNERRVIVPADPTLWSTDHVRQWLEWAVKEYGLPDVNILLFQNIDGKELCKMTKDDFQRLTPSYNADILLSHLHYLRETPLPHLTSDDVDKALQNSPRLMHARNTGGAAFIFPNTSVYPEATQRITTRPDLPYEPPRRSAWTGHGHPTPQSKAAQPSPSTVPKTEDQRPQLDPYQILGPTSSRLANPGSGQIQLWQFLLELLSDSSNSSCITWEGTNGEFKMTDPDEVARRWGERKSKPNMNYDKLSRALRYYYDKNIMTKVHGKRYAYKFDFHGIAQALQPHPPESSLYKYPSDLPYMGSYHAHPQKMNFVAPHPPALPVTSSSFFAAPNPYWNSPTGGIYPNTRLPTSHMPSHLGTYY
Method in brief: as §1

ELF1 = ELF1 (Homo sapiens, UniProt P32519 1-619); settings: protein: recombinant; tags: N-terminal GST; dsDNA, one strand shown
Method in brief: as §1

EHF = molecular target: T5, EHF (Homo sapiens, UniProt Q9NZC4 1-300); settings: protein: recombinant; tags: N-terminal GST; dsDNA, one strand shown
T5 sequence: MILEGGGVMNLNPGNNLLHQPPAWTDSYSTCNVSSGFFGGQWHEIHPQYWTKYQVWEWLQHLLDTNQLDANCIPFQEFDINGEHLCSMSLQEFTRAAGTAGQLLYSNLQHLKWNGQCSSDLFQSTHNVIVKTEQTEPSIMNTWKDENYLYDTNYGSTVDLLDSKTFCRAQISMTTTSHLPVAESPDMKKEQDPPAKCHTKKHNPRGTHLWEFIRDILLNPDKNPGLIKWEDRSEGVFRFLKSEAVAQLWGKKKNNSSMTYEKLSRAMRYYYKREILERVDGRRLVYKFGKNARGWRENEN
Method in brief: as §1

SPI1 = SPI1 (Homo sapiens, UniProt P17947 1-270); settings: protein: recombinant; tags: N-terminal GST; dsDNA, one strand shown
Method in brief: as §1

SPIB = SPIB (Homo sapiens, UniProt Q01892 1-262); settings: protein: recombinant; tags: N-terminal GST; dsDNA, one strand shown
Method in brief: as §1

ELK3 = molecular target: T6, ELK3 (Homo sapiens, UniProt P41970 1-407); settings: protein: recombinant; tags: N-terminal GST; dsDNA, one strand shown
T6 sequence: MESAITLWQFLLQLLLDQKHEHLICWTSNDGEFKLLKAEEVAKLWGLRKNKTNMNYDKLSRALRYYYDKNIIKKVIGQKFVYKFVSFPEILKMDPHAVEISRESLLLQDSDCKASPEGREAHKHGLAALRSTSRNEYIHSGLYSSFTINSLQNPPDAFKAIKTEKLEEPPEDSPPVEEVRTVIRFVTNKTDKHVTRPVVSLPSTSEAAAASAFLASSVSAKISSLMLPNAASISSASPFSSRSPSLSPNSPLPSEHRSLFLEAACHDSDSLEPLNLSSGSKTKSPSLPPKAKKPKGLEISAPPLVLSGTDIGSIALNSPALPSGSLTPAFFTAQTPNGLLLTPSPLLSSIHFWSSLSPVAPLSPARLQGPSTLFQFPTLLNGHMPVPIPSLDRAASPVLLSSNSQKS
Method in brief: as §1

FEV = molecular target: T7, FEV (Homo sapiens, UniProt Q99581 1-238); settings: protein: recombinant; tags: N-terminal GST; dsDNA, one strand shown
T7 sequence: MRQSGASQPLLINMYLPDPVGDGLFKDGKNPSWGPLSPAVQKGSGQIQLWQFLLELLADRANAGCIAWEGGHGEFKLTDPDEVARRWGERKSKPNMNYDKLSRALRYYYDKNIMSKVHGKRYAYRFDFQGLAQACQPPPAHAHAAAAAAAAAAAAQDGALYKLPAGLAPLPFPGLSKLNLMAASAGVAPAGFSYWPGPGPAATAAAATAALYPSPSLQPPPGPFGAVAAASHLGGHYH
Method in brief: as §1

ETV5 = ETV5 (Homo sapiens, UniProt P41161 1-510); settings: protein: recombinant; tags: N-terminal GST; dsDNA, one strand shown
Method in brief: as §1

HSF1 = HSF1 (Homo sapiens, UniProt Q00613 1-529); settings: protein: recombinant; tags: N-terminal GST; chain copies: 3; dsDNA, one strand shown
Method in brief: as §1

SPIC = molecular target: T8, SPIC (Homo sapiens, UniProt Q8N5J4 1-248); settings: protein: recombinant; tags: N-terminal GST; dsDNA, one strand shown
T8 sequence: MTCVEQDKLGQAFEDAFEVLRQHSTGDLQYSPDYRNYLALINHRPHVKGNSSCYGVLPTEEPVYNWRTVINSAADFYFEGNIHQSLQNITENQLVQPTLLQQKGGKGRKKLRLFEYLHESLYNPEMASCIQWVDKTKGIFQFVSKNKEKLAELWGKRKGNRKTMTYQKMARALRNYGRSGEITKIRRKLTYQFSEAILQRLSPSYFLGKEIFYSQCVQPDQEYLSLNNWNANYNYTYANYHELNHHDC
Method in brief: as §1

ELF4 = ELF4 (Homo sapiens, UniProt Q99607 1-663); settings: protein: recombinant; tags: N-terminal GST; dsDNA, one strand shown
Method in brief: as §1

ELK4 = molecular target: T9, ELK4 (Homo sapiens, UniProt P28324-2 1-405); settings: protein: recombinant; tags: N-terminal GST; dsDNA, one strand shown
T9 sequence: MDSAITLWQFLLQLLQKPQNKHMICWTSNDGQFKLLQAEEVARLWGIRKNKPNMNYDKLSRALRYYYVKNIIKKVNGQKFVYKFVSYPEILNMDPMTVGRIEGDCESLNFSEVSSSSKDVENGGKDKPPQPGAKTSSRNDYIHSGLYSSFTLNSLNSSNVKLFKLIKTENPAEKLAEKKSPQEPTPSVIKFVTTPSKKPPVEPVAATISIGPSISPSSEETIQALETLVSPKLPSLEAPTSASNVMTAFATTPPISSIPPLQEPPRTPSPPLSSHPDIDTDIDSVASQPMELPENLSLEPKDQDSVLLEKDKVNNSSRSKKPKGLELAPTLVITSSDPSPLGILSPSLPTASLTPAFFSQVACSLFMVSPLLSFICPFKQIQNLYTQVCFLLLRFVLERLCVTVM
Method in brief: as §1

ETV2 = molecular target: T10, ETV2 (Homo sapiens, UniProt O00321 1-342); settings: protein: recombinant; tags: N-terminal GST; dsDNA, one strand shown
T10 sequence: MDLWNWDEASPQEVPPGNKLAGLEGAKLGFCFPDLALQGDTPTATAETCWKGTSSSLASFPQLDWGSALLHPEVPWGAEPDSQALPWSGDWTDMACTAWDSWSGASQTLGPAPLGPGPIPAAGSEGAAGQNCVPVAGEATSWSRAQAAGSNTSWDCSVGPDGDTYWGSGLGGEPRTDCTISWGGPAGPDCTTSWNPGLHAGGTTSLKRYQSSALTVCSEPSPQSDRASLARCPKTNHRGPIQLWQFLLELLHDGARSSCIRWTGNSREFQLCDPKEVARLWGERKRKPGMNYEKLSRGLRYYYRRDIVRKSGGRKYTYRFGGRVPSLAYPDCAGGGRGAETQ
Method in brief: as §1

ELF3 = molecular target: T11, ELF3 (Homo sapiens, UniProt P78545 1-371); settings: protein: recombinant; tags: N-terminal GST; dsDNA, one strand shown
T11 sequence: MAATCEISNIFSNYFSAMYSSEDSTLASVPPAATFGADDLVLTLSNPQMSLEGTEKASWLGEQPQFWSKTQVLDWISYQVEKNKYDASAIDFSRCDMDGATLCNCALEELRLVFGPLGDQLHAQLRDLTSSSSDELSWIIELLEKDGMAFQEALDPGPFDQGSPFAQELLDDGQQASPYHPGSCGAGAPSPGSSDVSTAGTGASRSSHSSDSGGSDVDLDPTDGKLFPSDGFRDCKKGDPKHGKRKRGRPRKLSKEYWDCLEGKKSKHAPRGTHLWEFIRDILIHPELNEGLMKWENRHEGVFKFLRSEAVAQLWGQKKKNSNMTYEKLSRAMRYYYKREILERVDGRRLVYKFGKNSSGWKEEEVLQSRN
Method in brief: as §1

CRX = CRX (Homo sapiens, UniProt O43186 1-299); settings: protein: recombinant; tags: N-terminal GST; dsDNA, one strand shown
Method in brief: as §1

ETV1 = ETV1 (Homo sapiens, UniProt P50549 1-477); settings: protein: recombinant; tags: N-terminal GST; dsDNA, one strand shown
Method in brief: as §1

ELF4, sequence (Q99607 whole entry): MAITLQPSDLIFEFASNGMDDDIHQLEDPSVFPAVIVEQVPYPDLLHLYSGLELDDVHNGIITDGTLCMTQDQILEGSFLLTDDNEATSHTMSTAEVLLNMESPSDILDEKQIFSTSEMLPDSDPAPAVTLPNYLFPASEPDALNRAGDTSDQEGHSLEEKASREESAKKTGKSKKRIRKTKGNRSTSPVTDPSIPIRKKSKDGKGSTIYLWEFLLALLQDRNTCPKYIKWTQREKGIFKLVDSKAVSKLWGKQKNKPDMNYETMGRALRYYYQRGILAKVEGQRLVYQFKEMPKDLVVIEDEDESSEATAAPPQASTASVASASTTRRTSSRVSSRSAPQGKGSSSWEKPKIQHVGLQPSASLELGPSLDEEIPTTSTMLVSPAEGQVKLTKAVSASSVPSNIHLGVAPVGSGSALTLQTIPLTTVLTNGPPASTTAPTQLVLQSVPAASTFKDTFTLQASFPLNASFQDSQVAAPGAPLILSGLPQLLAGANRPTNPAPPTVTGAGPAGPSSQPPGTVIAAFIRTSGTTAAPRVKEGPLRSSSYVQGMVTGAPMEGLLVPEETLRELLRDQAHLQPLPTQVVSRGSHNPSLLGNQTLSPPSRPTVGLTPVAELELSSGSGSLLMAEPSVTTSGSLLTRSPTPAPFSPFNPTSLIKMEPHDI
SPIB, sequence (Q01892 whole entry): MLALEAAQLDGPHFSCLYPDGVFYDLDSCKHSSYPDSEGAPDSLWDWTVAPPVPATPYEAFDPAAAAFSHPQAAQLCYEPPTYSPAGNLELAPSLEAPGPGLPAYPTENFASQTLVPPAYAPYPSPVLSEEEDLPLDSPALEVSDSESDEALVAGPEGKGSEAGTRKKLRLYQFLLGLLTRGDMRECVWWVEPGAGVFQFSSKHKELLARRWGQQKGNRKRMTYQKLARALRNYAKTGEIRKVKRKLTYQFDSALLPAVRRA
ETV5, sequence (P41161 whole entry): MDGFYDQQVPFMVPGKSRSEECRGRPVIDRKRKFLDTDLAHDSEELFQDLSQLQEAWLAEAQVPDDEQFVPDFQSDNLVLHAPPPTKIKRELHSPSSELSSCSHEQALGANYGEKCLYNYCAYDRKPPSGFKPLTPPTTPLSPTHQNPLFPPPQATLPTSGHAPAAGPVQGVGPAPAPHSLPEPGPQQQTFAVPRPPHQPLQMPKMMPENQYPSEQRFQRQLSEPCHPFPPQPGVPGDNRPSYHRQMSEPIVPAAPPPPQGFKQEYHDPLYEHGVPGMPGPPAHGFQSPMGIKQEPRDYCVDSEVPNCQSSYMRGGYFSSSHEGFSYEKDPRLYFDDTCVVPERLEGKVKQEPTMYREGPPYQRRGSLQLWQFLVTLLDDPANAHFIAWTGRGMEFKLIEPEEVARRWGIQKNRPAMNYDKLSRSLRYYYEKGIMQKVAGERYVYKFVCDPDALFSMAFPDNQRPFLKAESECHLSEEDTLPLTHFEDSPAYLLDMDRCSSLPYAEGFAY
ETV1, sequence (P50549 whole entry): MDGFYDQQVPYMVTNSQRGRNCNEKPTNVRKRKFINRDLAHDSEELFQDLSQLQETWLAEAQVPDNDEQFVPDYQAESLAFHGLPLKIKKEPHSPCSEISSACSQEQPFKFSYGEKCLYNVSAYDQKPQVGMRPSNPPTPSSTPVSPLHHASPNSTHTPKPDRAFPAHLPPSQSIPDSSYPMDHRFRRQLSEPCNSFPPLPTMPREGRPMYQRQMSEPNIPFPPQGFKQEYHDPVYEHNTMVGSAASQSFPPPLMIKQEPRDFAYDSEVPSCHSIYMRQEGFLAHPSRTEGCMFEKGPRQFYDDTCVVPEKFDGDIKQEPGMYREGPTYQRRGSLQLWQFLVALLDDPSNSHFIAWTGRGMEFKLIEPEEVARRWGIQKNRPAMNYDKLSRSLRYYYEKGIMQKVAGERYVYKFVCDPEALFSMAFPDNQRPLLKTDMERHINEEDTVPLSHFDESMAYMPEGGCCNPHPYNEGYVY
ELF1, sequence (P32519 whole entry): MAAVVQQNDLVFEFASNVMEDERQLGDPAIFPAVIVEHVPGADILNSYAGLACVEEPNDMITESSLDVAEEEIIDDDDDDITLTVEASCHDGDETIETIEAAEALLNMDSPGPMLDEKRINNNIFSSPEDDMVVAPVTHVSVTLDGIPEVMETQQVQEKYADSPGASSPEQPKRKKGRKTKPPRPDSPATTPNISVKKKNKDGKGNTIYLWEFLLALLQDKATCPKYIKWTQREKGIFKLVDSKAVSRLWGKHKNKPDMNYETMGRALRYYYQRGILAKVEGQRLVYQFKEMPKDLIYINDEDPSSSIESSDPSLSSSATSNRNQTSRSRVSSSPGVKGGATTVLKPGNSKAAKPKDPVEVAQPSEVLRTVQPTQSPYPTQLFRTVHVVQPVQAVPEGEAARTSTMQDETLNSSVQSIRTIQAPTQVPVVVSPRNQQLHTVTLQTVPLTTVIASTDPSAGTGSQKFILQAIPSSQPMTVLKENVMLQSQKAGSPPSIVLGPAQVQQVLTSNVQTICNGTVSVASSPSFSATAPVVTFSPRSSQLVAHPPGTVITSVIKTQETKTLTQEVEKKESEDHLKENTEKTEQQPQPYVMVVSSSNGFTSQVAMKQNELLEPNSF
CRX, sequence (O43186 whole entry): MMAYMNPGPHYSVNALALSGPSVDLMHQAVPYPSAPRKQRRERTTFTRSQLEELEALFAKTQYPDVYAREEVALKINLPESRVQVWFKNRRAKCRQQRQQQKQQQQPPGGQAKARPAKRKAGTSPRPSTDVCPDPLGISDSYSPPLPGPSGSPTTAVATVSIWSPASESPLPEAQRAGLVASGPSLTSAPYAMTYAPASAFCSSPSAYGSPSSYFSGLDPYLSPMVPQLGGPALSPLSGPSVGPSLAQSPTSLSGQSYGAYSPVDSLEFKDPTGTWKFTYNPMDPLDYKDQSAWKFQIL
HSF1, sequence (Q00613 whole entry): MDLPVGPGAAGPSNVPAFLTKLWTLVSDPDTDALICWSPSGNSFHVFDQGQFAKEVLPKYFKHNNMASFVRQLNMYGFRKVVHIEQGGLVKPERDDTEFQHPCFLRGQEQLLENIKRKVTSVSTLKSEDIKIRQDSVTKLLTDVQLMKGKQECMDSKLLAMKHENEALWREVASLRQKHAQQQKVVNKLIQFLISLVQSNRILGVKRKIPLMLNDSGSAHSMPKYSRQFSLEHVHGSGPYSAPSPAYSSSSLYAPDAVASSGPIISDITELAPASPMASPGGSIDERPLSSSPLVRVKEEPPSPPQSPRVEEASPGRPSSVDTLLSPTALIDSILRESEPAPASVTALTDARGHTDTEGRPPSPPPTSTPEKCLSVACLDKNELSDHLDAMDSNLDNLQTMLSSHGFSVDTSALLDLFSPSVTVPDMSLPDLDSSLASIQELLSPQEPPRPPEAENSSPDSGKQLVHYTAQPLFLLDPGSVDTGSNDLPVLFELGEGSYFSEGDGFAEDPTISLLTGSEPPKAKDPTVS

CTACTG
binding signal (FLI1): 1.31 fold enrichment (6-mer frequency, TF over GST control)
binding signal (ELK1): 1.28 fold enrichment (6-mer frequency, TF over GST control)
binding signal (GABPA): 1.35 fold enrichment (6-mer frequency, TF over GST control)
binding signal (ERG): 1.22 fold enrichment (6-mer frequency, TF over GST control)
binding signal (ELF1): 1.34 fold enrichment (6-mer frequency, TF over GST control)
binding signal (EHF): 1.33 fold enrichment (6-mer frequency, TF over GST control)
binding signal (SPI1): 1.23 fold enrichment (6-mer frequency, TF over GST control)
binding signal (SPIB): 1.05 fold enrichment (6-mer frequency, TF over GST control)
binding signal (ELK3): 1.09 fold enrichment (6-mer frequency, TF over GST control)
binding signal (FEV): 1.33 fold enrichment (6-mer frequency, TF over GST control)
binding signal (ETV5): 1.35 fold enrichment (6-mer frequency, TF over GST control)
binding signal (HSF1): 1.24 fold enrichment (6-mer frequency, TF over GST control)
binding signal (SPIC): 1.32 fold enrichment (6-mer frequency, TF over GST control)
binding signal (ELF4): 1.26 fold enrichment (6-mer frequency, TF over GST control)
binding signal (ELK4): 1.26 fold enrichment (6-mer frequency, TF over GST control)
binding signal (ETV2): 1.4 fold enrichment (6-mer frequency, TF over GST control)
binding signal (ELF3): 1.3 fold enrichment (6-mer frequency, TF over GST control)
binding signal (CRX): 1.08 fold enrichment (6-mer frequency, TF over GST control)
binding signal (ETV1): 1.3 fold enrichment (6-mer frequency, TF over GST control)
